Compound activity from PubChem.
Pf Dd2 inh – blocks in vitro growth of P. falciparum Dd2 | 4.3% of 120,000 active | AID 1347417 | P. falciparum Dd2 growth, SYBR Green, 72 h | Potency, µM (top dose mostly 28.9 µM), actives largely listed as inhibitors; active means well fitted inhibition curve with a large enough effect; further: nearly all actives have a fitted effect of over 65% in size
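Readout: SYBR Green fluorescence, 485 nm excitation, 535 nm emission, after ~16 h lysis at 37C. Before that, Dd2-infected red cells (2.5% hematocrit) grew 72 h with compound, 29 uM top final concentration.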
Each line names hits and unclear results; the compound was inactive in the other large screens. The full list was thinned out, with hits kept by preference.

O=C1CC(c2ccccc2)N(C(=O)CNC(=O)c2cccnc2)CCCCCCN1 (centres undefined)	none
CCOc1cc(=O)n2c(c1C(=O)Nc1ccccc1)CCCC2	none
CC(C)CC1=NS(=O)(=O)c2cc(NC(=O)C3CC3)ccc2N1c1ccccc1	Pf Dd2 inh 2µM
COCC(=O)N1CCC(N2C[C@H](O)C[C@H]2C(=O)NC2CCCCC2)CC1	none
COc1ccccc1CCNC(=O)c1ccc2c(c1)c(C)c(C)n2Cc1ccc(Cl)cc1	none
CC(=O)N1CCC2(CC1)SCC(=O)N2c1ccc(F)cc1	none
Cc1cccc(C)c1NC(=O)CN1C(=O)NC2(CCOCC2)C1=O	none
C[C@@]1(O)CCN(Cc2cccc(F)c2)C[C@H]1N1CCCC1	none
COc1ccc2[nH]c3c(c2c1)CCN(C)C31CCN(C(=O)C2CCC2)CC1	none
c1ccc(CN2C[C@H]3CCN(C4CCOCC4)C[C@H]32)cc1	none
Oc1ccccc1CN1CCOC[C@H]1c1ncc(-c2ccc(F)cc2F)[nH]1	Pf Dd2 inh 3.16µM
COCc1nc(CCNC(=O)c2ccc(OC)nc2)no1	none
O=C1NCCCCCCN(Cc2ccncc2)[C@@H]2CN(C3CCOCC3)CC[C@@H]12	none
CN(C(=O)C1CC1)C1CCc2ccccc21 (centres undefined)	none
O=c1oc2c3c(ccc2c2ccccc12)OCN(Cc1cccc(Cl)c1)C3	Pf Dd2 inh 10µM
COc1ccc(-c2nc(C3CN(C(=O)NCc4ccccc4)C3)no2)cc1	none
CNC(=O)Nc1ccc(C2(C(=O)NC(C)C)CCC2)cc1	none
O=C(c1ccc(F)cc1)N1CC(Oc2cccc(-c3nc(-c4ccccc4)no3)c2)C1	none
Cc1nc(CCNC(=O)C(C)(C)C)no1	none
CC(C)N1C(=O)CO[C@H]2CCN(Cc3ccccc3)CC[C@@H]21	none
Cc1ccc(NC(=O)C2CCN(S(=O)(=O)c3cccc4nsnc34)CC2)cc1	none
CCOC(=O)c1c(C)[nH]c(C)c1S(=O)(=O)N1CCC(C(=O)N2CCN(c3ccccc3F)CC2)CC1	none
Cc1noc(C)c1S(=O)(=O)N(CC(=O)Nc1ccc(C(F)(F)F)cc1)c1ccc(C(C)C)cc1	Pf Dd2 inh 11µM
Cn1cccc1CN1CC2(C1)NC(=O)c1ccccc1O2	none
Cc1ccc(NC(=O)CCCn2nc(C)c3c(C)n(-c4ccccc4)nc3c2=O)cc1Cl	none
NC(=O)[C@H](Cc1ccc(O)cc1)NC(=O)C1=C[C@@H](NC(=O)c2ccc(F)c(Cl)c2)[C@@H](O)[C@H](O)C1	none
Cc1cccc(C)c1-c1nc(C(=O)NCc2cccnc2)n2ccccc12	none
Cc1ccc(N2CCC3(CCCN3Cc3ccc4nsnc4c3)CC2)nn1	Pf Dd2 inh 13µM
COc1ccccc1-c1nc(C(=O)NCc2cccs2)n2ccccc12	none
CCOC(=O)C1=C(C)N=C2SCCC(=O)N2C1c1ccc(OCc2ccccc2)cc1 (centres undefined)	none
COc1ccccc1CC(=O)N1CCN(C(=O)c2nnn3c2COC(c2ccc(Cl)cc2)C3)CC1 (centres undefined)	none
Cc1ccc(NC(=O)c2sc(-n3nc(C)c(Cc4ccc5c(c4)OCO5)c3C)nc2C)cc1Cl	none
Cc1sc2cc(C(=O)NC3CC3)[nH]c2c1CN1CCCCC1	none
O=C(CCCc1ccccc1)N1CCCC1c1noc(COc2ccc(F)cc2)n1 (centres undefined)	none
COc1ccc2[nH]c(CN3CCC(CCC(=O)NCc4ccc(F)cc4)CC3)c(C)c2c1	none
Cc1oc2ccc(O)c(CN3CCN(Cc4ccccc4)CC3)c2c1C(=O)Nc1cccc(Cl)c1C	Pf Dd2 inh 0.56µM
CN(C)C(=O)C1CN(C(=O)c2ccc(C#N)cc2)CC12CCOCC2 (centres undefined)	none
Cc1cn2nc(C(=O)NC3CCCCC3)cc2c(N2CCCC2)n1	Pf Dd2 inh 10µM
COc1ccc(-c2[nH]ncc2CN2CCCCCNC(=O)[C@@H]3CCC[C@@H]32)cc1	none
CCOc1ccccc1CN1CCCCCNC(=O)CC1c1ccccc1 (centres undefined)	Pf Dd2 inh 7.9µM
CCN1CCN(CCNC(=O)C2N(C(C)C)C(=O)C23CCCCC3)CC1 (centres undefined)	none
CCN1CCN(Cc2c(O)ccc3cc(-c4ccc(OC)cc4)c(=O)oc23)CC1	Pf Dd2 inh 5.6µM
CC(C)Oc1ccc2c(NC(=O)CN3C(=O)CNC3=O)nn(CC(F)(F)F)c2c1	none
COCCn1c(=O)[nH]c2cc(C(=O)N3CCN(c4ccccc4)CC3)ccc2c1=O	none
c1coc(-c2nc(CNC3CCC4(CCNCC4)CC3)no2)c1	Pf Dd2 inh 11µM
Cc1ccc(NC(=O)C2Cc3ccccc3N2C(=O)c2ccccc2)cc1Cl (centres undefined)	none
Cc1noc(C)c1S(=O)(=O)N1CCC2(C1)C(=O)N(C)c1ccccc12 (centres undefined)	none
COc1ccc(C(=O)NCc2nnc3cc(-c4nc(C)no4)ccn23)cc1F	none
NCCC[C@@H](N)C(=O)N1CCC2(CCC(=O)N(Cc3ccccc3)C2)CC1	none
CCOc1ccc(CC(=O)N2CCC(Cc3nc(-c4ccc(F)cc4)no3)CC2)cc1	none
CC(C)CCCC1CN(C(=O)c2c(O)cccc2O)CCO1 (centres undefined)	none
CN1CCN(Cc2c(O)ccc3cc(-c4ccc(Cl)cc4)c(=O)oc23)CC1	Pf Dd2 inh 5µM
Cc1cc(C)cc(OCC(=O)c2ccc3c(c2)N(CC(=O)N2CCOCC2)C(=O)CO3)c1	none
CN(C)c1ccc(C(=O)N[C@H]2C[C@H]3C(=O)NC[C@@H](CCC(=O)NCc4ccccc4)N3C2)cc1	none
CC(C)(C)OC(=O)N1CCC(NC(=O)c2nc(-c3ccccc3)c3ccccn23)CC1	none
CN(C)c1cccc(C(=O)NCCC2CCN(C(=O)Nc3cc(F)cc(F)c3)CC2)c1	none
CC(=O)Nc1ccc2c(c1)nc1n2[C@@H](CNC(=O)NC(C)C)COC1	none
COc1ccc(OC)c(C(O)Cn2ccn3nc(-c4cccs4)cc3c2=O)c1 (centres undefined)	none
O=C(c1ccc(F)cc1F)N1CCC2(CC1)N=C(c1ccc(Cl)cc1)NO2	none
CCc1ccccc1NC(=O)Nc1cc(C(=O)NCc2ccccc2OC)ccc1N1CCCC1	none
Cc1ccc2nc(-c3cc(NC(=O)/C=C/c4ccccc4)ccc3Cl)oc2c1	Pf Dd2 inh 11µM
CCN1CCC2(CCC1=O)CN(C(=O)CCc1cccnc1)CCN2C (centres undefined)	none
CN1C(=O)C2(CCN(C(=O)Cc3ccccc3Cl)C2)c2ccccc21 (centres undefined)	Pf Dd2 inh 3.2µM
COc1cc(NC(=O)Cn2c(=O)n(CC3CCC(C(=O)NCCc4ccccc4)CC3)c(=O)c3ccccc32)cc(OC)c1 (centres undefined)	Pf Dd2 inh 0.89µM
Cc1ccc(C)c(NC(=O)CSc2nc(-c3ccccc3)c(C#N)c(=O)[nH]2)c1	none
Cc1cc(Cl)ccc1OCC(=O)N1CCC(c2n[nH]c(=O)n2-c2ccccc2)CC1	none
CC(C)NC(=O)c1nc(C(C)(C)C)c2ccccn12	none
O=C1c2cnc(-c3ccc(F)cc3F)nc2OCCN1Cc1ccc(F)cc1F	none
COc1ccc(NC(=O)c2c(NCc3ccc(OC)c(OC)c3OC)sc3c2CCC3)c(OC)c1	Pf Dd2 inh 10µM
O=C(c1ccc2c(c1)OCO2)N1CCC(N2CCOCC2=O)CC1	none
COc1ccc(Cl)cc1-c1ccc2c(c1)C(=O)N1CCN(C(=O)COc3ccccc3)C[C@@H]1C(=O)N2	none
O=C1CO[C@H]2CN(Cc3ccncc3)C[C@H]2N1Cc1ccc(F)cc1	none
CC(=O)N1CCCc2ccc(NS(=O)(=O)c3cccc(Cl)c3)cc21	none
O=C(CC1CCCN(c2cnn(CC3CC3)c(=O)c2)C1)NC1CCCC1 (centres undefined)	none
